Measured values as given in PubChem BioAssay AID720561 (Broad Institute, 2013).
Measured potencies and affinities stand elsewhere. Active and inactive are the calls of the source. No rule for the calls is given here.

Assay: HIF luciferase reporter inhibitors, dose response, ARNT-TACC3 inhibitor project, cell-based, dry powder samples, luminescence, 2158-07 (AID 720561)
Settings: HIF luciferase reporter cells; series mostly up to 50 µM

outcome, inactive:
Cc1ccc(C(=O)Nc2nc(-c3ccccn3)cs2)cc1S(=O)(=O)N1CCOCC1, CC1CCN(S(=O)(=O)c2ccc(C(=O)Nc3nnc(-c4ccno4)o3)cc2)CC1, O=C(CSc1ccc(-c2ccccn2)nn1)NC1CCCCC1, CC1CCN(S(=O)(=O)c2ccc(C(=O)Nc3nnc(-c4ccccn4)o3)cc2)CC1, O=C(CSc1ccc(-c2ccccn2)nn1)N1CCCC1, FC(F)(F)c1cc(-c2nn[nH]n2)cc(C(F)(F)F)c1, Cc1c(C(=O)N(C)C)sc2nc(-c3ccccn3)[nH]c(=O)c12, O=C(CSc1ccc(-c2ccccn2)nn1)Nc1ccccc1, C=CC1=C(C(=O)O)N2C(=O)[C@@H](NC(=O)/C(=N\O)c3csc(N)n3)[C@H]2SC1 (stereo in doubt)
